Measurements: PubChem BioAssay (NCI)
About 83,000 compounds went through this panel and 20% of them were active in at least one assay; those are over-represented in the sample as a whole.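 Treatment: one concentration, 48 hours, 96-well format. Scoring: percent growth, with anything below 10 considered active.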 Active and inactive are the calls of the source.

Legend:
Assay in all cases: NCI-60 one-dose screen, 48 h (100 = growth as untreated, 0 = no growth, -100 = all killed)
Conditions in all cases: 10 µM unless noted
SR leukemia = test system: SR leukemia
RPMI-8226 leukemia = test system: RPMI-8226 leukemia
OVCAR-8 ovarian = test system: OVCAR-8 ovarian
OVCAR-5 ovarian = test system: OVCAR-5 ovarian
OVCAR-4 ovarian = test system: OVCAR-4 ovarian
SK-OV-3 ovarian = test system: SK-OV-3 ovarian
IGROV1 ovarian = test system: IGROV1 ovarian
OVCAR-3 ovarian = test system: OVCAR-3 ovarian
NCI/ADR-RES ovarian = test system: NCI/ADR-RES ovarian
T-47D breast = test system: T-47D breast
BT-549 breast = test system: BT-549 breast
MDA-MB-435 melanoma = test system: MDA-MB-435 melanoma
SW-620 colon = test system: SW-620 colon
MCF7 breast = test system: MCF7 breast
HCT-116 colon = test system: HCT-116 colon
HCC-2998 colon = test system: HCC-2998 colon
KM12 colon = test system: KM12 colon
HS 578T breast = test system: HS 578T breast

Measured: growth

O=C(Nc1cccc(-n2ccc3c(NC(=O)c4ccccc4)nccc32)c1)Nc1ccc(Cl)c(C(F)(F)F)c1
active: SR leukemia -11.6% | RPMI-8226 leukemia -35% | OVCAR-8 ovarian 4.34% | SK-OV-3 ovarian 7.74% | OVCAR-3 ovarian -21.1% | NCI/ADR-RES ovarian -10.9% | BT-549 breast -5.15% | MDA-MB-435 melanoma -15.4% | HCT-116 colon 3.34% | KM12 colon -16.4%
inactive: OVCAR-5 ovarian 27.6% | OVCAR-4 ovarian 73.7% | IGROV1 ovarian 16.7% | T-47D breast 54.3% | SW-620 colon 25.2% | MCF7 breast 19.5% | HCC-2998 colon 17.2%

CCN1CCN(Cc2ccc(NC(=O)Nc3cccc(-n4ccc5c(NC(=O)c6ccccc6)nccc54)c3)cc2C(F)(F)F)CC1
active: MDA-MB-435 melanoma 9.58%
inactive: SR leukemia 64.3% | RPMI-8226 leukemia 99.1% | OVCAR-8 ovarian 91% | OVCAR-5 ovarian 101% | OVCAR-4 ovarian 95.8% | SK-OV-3 ovarian 78.3% | IGROV1 ovarian 74.8% | OVCAR-3 ovarian 57.3% | NCI/ADR-RES ovarian 92.1% | T-47D breast 74.7% | BT-549 breast 89.5% | SW-620 colon 86.6% | MCF7 breast 31.4% | HCT-116 colon 75.8% | HCC-2998 colon 102% | KM12 colon 53.1%

O=C(O)c1ccc2nc(-c3ccc(OCCCCCOc4ccc(-c5nc6ccc(C(=O)O)cc6[nH]5)cc4)cc3)[nH]c2c1
active: OVCAR-5 ovarian 9.11%
inactive: SR leukemia 120% | RPMI-8226 leukemia 123% | OVCAR-8 ovarian 49% | OVCAR-4 ovarian 82.6% | SK-OV-3 ovarian 48.8% | IGROV1 ovarian 109% | HS 578T breast 82.7% | NCI/ADR-RES ovarian 33.1% | T-47D breast 51.2% | BT-549 breast 130% | MDA-MB-435 melanoma 189% | SW-620 colon 57.1% | MCF7 breast 82.3% | HCT-116 colon 88.6% | HCC-2998 colon 16.4% | KM12 colon 98.6%

CC(=O)N[C@@H](CNC(=O)c1cc(NC(=O)c2cc(NC(=O)c3cc(NC(=O)c4nccn4C)cn3C)cn2C)cn1C)CC(=O)Nc1cn(C)c(C(=O)Nc2cc(C(=O)Nc3cc(C(=O)Nc4cc(C(=O)NCCCN(C)CCCNC(=O)c5cccc(C(=O)O)c5)n(C)c4)n(C)c3)n(C)c2)n1
inactive: SR leukemia 77.2% | RPMI-8226 leukemia 105% | OVCAR-8 ovarian 96% | OVCAR-5 ovarian 121% | OVCAR-4 ovarian 64% | SK-OV-3 ovarian 115% | IGROV1 ovarian 113% | OVCAR-3 ovarian 102% | NCI/ADR-RES ovarian 87.4% | T-47D breast 41.5% | MDA-MB-435 melanoma 95.5% | SW-620 colon 90.9% | MCF7 breast 77.8% | HCT-116 colon 43.9% | HCC-2998 colon 106% | KM12 colon 42.6%

Cc1ccc2c(c1)Nc1ccc(C)cc1C2(C)C
inactive: SR leukemia 88.3% | RPMI-8226 leukemia 85.4% | OVCAR-8 ovarian 103% | OVCAR-5 ovarian 105% | OVCAR-4 ovarian 92.3% | SK-OV-3 ovarian 82.2% | IGROV1 ovarian 106% | OVCAR-3 ovarian 97.7% | NCI/ADR-RES ovarian 105% | T-47D breast 80.6% | MDA-MB-435 melanoma 98.3% | SW-620 colon 103% | MCF7 breast 86.9% | HCT-116 colon 89.3% | HCC-2998 colon 104% | KM12 colon 110%

COc1cc(C(=O)N2CCN(C(=O)c3cc(OC)c(OCc4ccccc4)cc3N)CC2)c(N)cc1OCc1ccccc1
inactive: SR leukemia 81.2% | RPMI-8226 leukemia 179% | OVCAR-8 ovarian 106% | OVCAR-5 ovarian 103% | OVCAR-4 ovarian 103% | SK-OV-3 ovarian 111% | IGROV1 ovarian 106% | HS 578T breast 109% | NCI/ADR-RES ovarian 98.7% | T-47D breast 114% | BT-549 breast 101% | MDA-MB-435 melanoma 127% | SW-620 colon 119% | MCF7 breast 89.5% | HCT-116 colon 104% | HCC-2998 colon 102% | KM12 colon 109%

COc1ccccc1N1CCN(CC(O)COc2c(Br)c(Br)c(Br)c3c2OC(C)(C)C3)CC1 (stereo not drawn)
active: SR leukemia -50.4% | RPMI-8226 leukemia 1.1% | IGROV1 ovarian -19.7%
inactive: OVCAR-8 ovarian 62.2% | OVCAR-5 ovarian 61.2% | OVCAR-4 ovarian 30.4% | SK-OV-3 ovarian 84.2% | HS 578T breast 67.3% | NCI/ADR-RES ovarian 45.7% | T-47D breast 39.8% | BT-549 breast 98.6% | MDA-MB-435 melanoma 37.2% | SW-620 colon 33.3% | MCF7 breast 26.8% | HCT-116 colon 27.4% | HCC-2998 colon 39.9% | KM12 colon 35.7%

NN=C(c1ccc(Cl)cc1)c1ccc(Cl)cc1
inactive: SR leukemia 104% | RPMI-8226 leukemia 102% | OVCAR-8 ovarian 104% | OVCAR-5 ovarian 95% | OVCAR-4 ovarian 103% | SK-OV-3 ovarian 105% | IGROV1 ovarian 119% | OVCAR-3 ovarian 107% | NCI/ADR-RES ovarian 108% | T-47D breast 108% | MDA-MB-435 melanoma 97.1% | SW-620 colon 101% | MCF7 breast 99.6% | HCT-116 colon 98.4% | HCC-2998 colon 96% | KM12 colon 92.9%

COc1cc(-c2nc3sc(C)cn3c2/C=C2\C(=O)Nc3ccccc32)c(Br)c(OC)c1OC
active: SR leukemia 3.87% | IGROV1 ovarian -11.8% | MDA-MB-435 melanoma -8.78% | MCF7 breast 1.61%
inactive: RPMI-8226 leukemia 28.6% | OVCAR-8 ovarian 65% | OVCAR-5 ovarian 81.6% | OVCAR-4 ovarian 54.4% | SK-OV-3 ovarian 31.2% | HS 578T breast 15.7% | NCI/ADR-RES ovarian 22.9% | T-47D breast 51.5% | BT-549 breast 14.8% | SW-620 colon 21.2% | HCT-116 colon 22% | HCC-2998 colon 97% | KM12 colon 15.1%

COc1cc(/C=C/C(=O)c2c(C)n([O-])c3cc(C)c(C)cc3[n+]2=O)cc(OC)c1OC
active: IGROV1 ovarian -21.3%
inactive: SR leukemia 29% | RPMI-8226 leukemia 38.8% | OVCAR-8 ovarian 63.2% | OVCAR-5 ovarian 111% | OVCAR-4 ovarian 73.3% | SK-OV-3 ovarian 86.6% | HS 578T breast 69% | NCI/ADR-RES ovarian 72% | T-47D breast 51.8% | BT-549 breast 23% | MDA-MB-435 melanoma 45.8% | SW-620 colon 50.1% | MCF7 breast 11.1% | HCT-116 colon 42.6% | HCC-2998 colon 85.5% | KM12 colon 69.8%

COc1ccc(-c2c(C#N)cnc(N)c2-c2nc3cc(C)c(C)cc3[nH]2)cc1
active: MDA-MB-435 melanoma -5.12% | HCC-2998 colon 1.45%
inactive: SR leukemia 20.2% | RPMI-8226 leukemia 81.3% | OVCAR-8 ovarian 43.6% | OVCAR-5 ovarian 102% | OVCAR-4 ovarian 50.7% | SK-OV-3 ovarian 46% | IGROV1 ovarian 36.4% | OVCAR-3 ovarian 55.7% | NCI/ADR-RES ovarian 50.2% | T-47D breast 71.7% | SW-620 colon 38.4% | MCF7 breast 50.9% | HCT-116 colon 20.7% | KM12 colon 17.2%

C[C@H]1C=C(C[C@@H](O)CCCCCCCCCC[C@@H](O)[C@H]2CCC(=O)O2)C(=O)O1
active: IGROV1 ovarian -23.5%
inactive: SR leukemia 114% | RPMI-8226 leukemia 79.9% | OVCAR-8 ovarian 96.7% | OVCAR-5 ovarian 91.7% | OVCAR-4 ovarian 97.6% | SK-OV-3 ovarian 110% | HS 578T breast 128% | NCI/ADR-RES ovarian 99.6% | T-47D breast 92.6% | BT-549 breast 112% | MDA-MB-435 melanoma 113% | SW-620 colon 99.9% | MCF7 breast 118% | HCT-116 colon 87.9% | HCC-2998 colon 97.7% | KM12 colon 105%

COc1cccc(/C=N/C(=S)NC2(C)C3CCC(C3)C2(C)C)c1O (stereo not drawn)
inactive: SR leukemia 38.4% | RPMI-8226 leukemia 73.5% | OVCAR-8 ovarian 85.4% | OVCAR-5 ovarian 102% | OVCAR-4 ovarian 45.5% | SK-OV-3 ovarian 102% | IGROV1 ovarian 64.3% | OVCAR-3 ovarian 73.2% | NCI/ADR-RES ovarian 83.7% | T-47D breast 56.5% | MDA-MB-435 melanoma 89.8% | SW-620 colon 78.9% | MCF7 breast 47.8% | HCT-116 colon 53.4% | HCC-2998 colon 108% | KM12 colon 87.8%

CC(C)Cn1cnc2c3ccccc3nc(NCn3nc(-c4cc(Cl)cc(Cl)c4Cl)oc3=S)c21
inactive: SR leukemia 25.5% | RPMI-8226 leukemia 74.8% | OVCAR-8 ovarian 98.4% | OVCAR-5 ovarian 88.3% | OVCAR-4 ovarian 88.2% | SK-OV-3 ovarian 109% | IGROV1 ovarian 51% | HS 578T breast 116% | NCI/ADR-RES ovarian 66.4% | T-47D breast 94.4% | BT-549 breast 97.5% | MDA-MB-435 melanoma 91.4% | SW-620 colon 117% | MCF7 breast 96.2% | HCT-116 colon 79.3% | HCC-2998 colon 97.4% | KM12 colon 99.7%

Nn1c(SCC(=O)Nc2cc(Cl)c(Cl)cc2Cl)nnc1-c1cc(F)c(Cl)cc1Cl
inactive: SR leukemia 99.5% | RPMI-8226 leukemia 132% | OVCAR-8 ovarian 97.5% | OVCAR-5 ovarian 108% | OVCAR-4 ovarian 120% | SK-OV-3 ovarian 105% | IGROV1 ovarian 55.2% | HS 578T breast 103% | NCI/ADR-RES ovarian 99.7% | T-47D breast 97.5% | BT-549 breast 87.4% | MDA-MB-435 melanoma 91.2% | SW-620 colon 106% | MCF7 breast 78.8% | HCT-116 colon 91.2% | HCC-2998 colon 139% | KM12 colon 110%

O=C(Nc1ccc(-n2ccc3c(NC(=O)c4ccccc4)ncnc32)cc1)Nc1cccc(Cl)c1Cl
active: OVCAR-4 ovarian -74.3% | SK-OV-3 ovarian -14.8% | IGROV1 ovarian -3.19% | OVCAR-3 ovarian -41.7% | NCI/ADR-RES ovarian 4.77% | MDA-MB-435 melanoma -4.29% | MCF7 breast 2.07% | HCT-116 colon -25.4%
inactive: SR leukemia 21.8% | RPMI-8226 leukemia 10.2% | OVCAR-8 ovarian 13.4% | OVCAR-5 ovarian 17.5% | T-47D breast 42.8% | SW-620 colon 11.5% | HCC-2998 colon 64.6% | KM12 colon 20.7%

Nc1ccc(S(=O)(=O)Nc2cc(I)cc(I)c2)cc1
inactive: SR leukemia 15.8% | RPMI-8226 leukemia 97.5% | OVCAR-8 ovarian 107% | OVCAR-5 ovarian 86.5% | OVCAR-4 ovarian 99% | SK-OV-3 ovarian 117% | IGROV1 ovarian 104% | HS 578T breast 117% | NCI/ADR-RES ovarian 97.5% | T-47D breast 105% | BT-549 breast 118% | MDA-MB-435 melanoma 106% | SW-620 colon 119% | MCF7 breast 120% | HCT-116 colon 99.5% | HCC-2998 colon 105% | KM12 colon 111%
